Rab9 promoter act – qHTS Assay for Rab9 Promoter Activators; Potency, µM (series often up to 9.22 µM), hits mostly activators; 320,000 compounds, 2.8% hits; AID 485297, 2010; Huh7 Rab9 promoter-luciferase reporter, luminescence, 24 h; note: nearly all actives have a fitted effect of over 60% in size
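Using Huh7 cells stably transfected with Rab9 promoter–luciferase, compounds were incubated 24 h at 37 °C, 5% CO2; luciferase luminescence was read 10 min after reagent addition.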
ELG1 genotoxic – qHTS screen for small molecules that induce genotoxicity in human embryonic kidney (HEK293T) cells expressing luciferase-tagged ELG1 | HEK293T ELG1-luciferase reporter, luminescence, 16 h | Potency, µM (top dose mostly 46 µM), actives largely listed as activators | 330,000 compounds, 1.3% hits | AID 504466, 2011; note: nearly all actives have a fitted effect of over 60% in size
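16 hr compound incubation (37 °C, 5% CO2) of HEK293T cells carrying luciferase-tagged ELG1; luciferase then measured by ONE-Glo luminescence after 30 min at RT.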
FLuc counter – qHTS profiling assay for firefly luciferase inhibitor/activator using purifed enzyme and Km concentrations of substrates (counterscreen for miR-21 project). Luciferin 4-monooxygenase (Photinus pyralis), P08659. purified FLuc, Km substrates, luminescence inhibition. Potency, µM (top dose mostly 57.5 µM), usual class: inhibitors. 360,000 compounds, 6.9% hits; note: nearly all actives have a fitted effect of over 55% in size
Target sequence (P08659 whole entry, looked up): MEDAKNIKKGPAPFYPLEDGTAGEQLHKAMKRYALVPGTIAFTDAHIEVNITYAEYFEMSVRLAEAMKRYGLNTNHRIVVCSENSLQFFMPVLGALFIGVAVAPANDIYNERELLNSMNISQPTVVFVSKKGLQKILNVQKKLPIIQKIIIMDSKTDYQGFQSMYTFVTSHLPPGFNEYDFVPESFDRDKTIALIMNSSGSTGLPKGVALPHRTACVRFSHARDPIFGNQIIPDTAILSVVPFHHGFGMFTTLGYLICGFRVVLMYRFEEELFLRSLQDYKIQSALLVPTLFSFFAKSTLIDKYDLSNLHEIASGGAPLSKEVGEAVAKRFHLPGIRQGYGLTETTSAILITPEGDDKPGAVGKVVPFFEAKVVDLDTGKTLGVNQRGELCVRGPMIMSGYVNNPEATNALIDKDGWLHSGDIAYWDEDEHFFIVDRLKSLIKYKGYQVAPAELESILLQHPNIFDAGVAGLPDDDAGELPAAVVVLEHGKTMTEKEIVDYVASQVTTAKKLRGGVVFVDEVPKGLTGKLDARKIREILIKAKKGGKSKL
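Biochemical qHTS of compounds, final roughly 60 µM downward over six points, against 10 nM purified firefly luciferase using Km concentrations of substrates (10 uM D-luciferin, 10 uM ATP) in Tris acetate pH 7.5 buffer; luminescence output.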
NPC1 prom act – qHTS Assay for NPC1 Promoter Activators | Huh7 NPC1 promoter luciferase reporter, 24 h | Potency, µM (doses to about 9.22 µM), most hits filed as activators | 320,000 compounds, 2.4% hits; note: nearly all actives have a fitted effect of over 60% in size
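Readout is luciferase luminescence, reflecting NPC1 promoter activation in stably transfected Huh7 cells after 24 h compound exposure at 37 °C in reduced-serum medium with 10% FBS.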
SMN2 splice up – qHTS Assay for Enhancers of SMN2 Splice Variant Expression. HEK293 SMN2-luciferase splicing reporter, luminescence, 30-36 h. Potency, µM (highest dose often 46.1 µM), usual class: activators. 210,000 compounds, 2.8% hits. AID 1458, 2008; note: nearly all actives have a fitted effect of over 55% in size
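qHTS luciferase splicing reporter: luminescence rises when SMN2 exon 7 is included in transfected HEK293 cells. Compound exposure lasted 30-36 h at 37C, with 4.5 mM final sodium butyrate as control, followed by a ONE-Glo read.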
KinaseGlo FLuc – Counterscreen for Luciferase (Kinase-Glo TM) Inhibition; Kinase-Glo luciferase, ATP luminescence, 8 min; Potency, µM (top dose mostly 38.3 µM), most hits filed as inhibitors; 200,000 compounds, 0.28% hits; note: nearly all actives have a fitted effect of over 60% in size
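Inhibition of Kinase-Glo luciferase light generation was assessed at 10 uM ATP in pH 7.2 imidazole buffer, with luminescence measured after eight minutes at ambient temperature.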
Hits are given with their value; n = inactive; u = inconclusive; x = not tested or not shown; [ ] = another dose, or the depositor's remark. Hits are enriched below; roughly 7.5% of the tested compounds scored in any of these assays. Calls come from the whole dose curve; as a rule, active = well fitted curve in the direction sought with a large enough effect; inconclusive = small, poorly fitted or top-dose-only effect, or another doubt; inactive = no such curve, though single readings can be large; an effect the other way counts as inactive or inconclusive.

SMILES	Rab9 promoter act	ELG1 genotoxic	FLuc counter	NPC1 prom act	SMN2 splice up	KinaseGlo FLuc
O=C(NCc1ccco1)c1cc2cc(Br)ccc2o1	u	n	17µM	n	x	x
O=[N+]([O-])c1ccc(C23CC4CC(CC(O)(C4)C2)C3)cc1	1.58µM	n[9.26 µM]	10.7µM	2.82µM	x	x
COc1ccc(-c2noc(-c3cccnc3)n2)cc1OC	3.5µM	u	15µM	u	u	n
CCCCOc1ccccc1NC(=O)CC1Sc2ccccc2NC1=O (centres undefined)	x	x	n	x	n	x
O=S(=O)(c1ccc2[nH]c3c(c2c1)CCCCC3)N1CCN(c2ccccc2)CC1	x	x	n	x	x	x
CC(C)(C)c1ccc(C(=O)NCCC(=O)N2CCCC2)cc1	4µM	21µM	9.5µM	2.2µM	x	x
CCOC(=O)C(C(=O)OCC)N(C#N)c1nc(OC)nc(N(C)C)n1	n	n	n	n	3.16µM	n
CCc1cccc(NC(=O)c2nc(-c3ccncc3)no2)c1	x	x	n	x	x	x
CC1CCc2c(sc3ncn(CCO)c(=O)c23)C1 (centres undefined)	2.5µM	21µM	17µM	u	13µM	n
Cc1cc(C(=O)Nc2sc(C)c(C)c2C#N)no1	n	11.2µM	19µM	n	x	n
C/C(=N\OC(=O)c1ccc(OC(C)C)cc1)c1ccc(C)c(C)c1	n	n	13µM	n	n	n
CC(=O)Oc1ccc(C(=O)Nc2ccc3c(c2)OCCO3)cc1	1.6µM	u	11µM	1µM	x	x
Cn1cc(/C=N/NC(=O)c2cc3cc(Br)ccc3o2)c2ccccc21	n	n	8.5µM	n	x	x
Cc1cc(C(=O)CSc2ncccn2)c(C)n1Cc1ccco1	0.56µM	u	3µM	1µM	3.5µM	n
CCN(C(=O)C1CCN(c2ncnc3c2nc2n3CCCCC2)CC1)c1cccc(Cl)c1	x	x	n	x	x	x
CC(=O)Nc1ncc(N=Nc2cccc(C(F)(F)F)c2)s1	n	n	n	n	x	x
Cc1ccnc(NC(=O)CCNC(=O)c2ccccc2Cl)c1	n	u	u	n	x	x
O=C(CCC(=O)c1cccs1)NCc1ccccc1Cl	x	n	x	x	x	x
CCCCC(=O)NNC(=O)N1c2ccccc2Sc2ccccc21	n	n	n	n	x	x
O=C(NCCc1cccs1)C1CC(c2ccc([N+](=O)[O-])cc2)=NO1 (centres undefined)	2.51µM	u	13.5µM	3.55µM	u	n
Cc1cc(N/C=C/C(=O)c2ccccc2)ccc1Br	3.2µM	u	0.48µM	u	x	x
COc1ccc(-c2nnc(Nc3ccc(CC(N)=O)cc3)c3ccccc23)cc1	n	n	n	n	n	n
Cn1cc([N+](=O)[O-])c(C(=O)Nc2ccc(-c3nc4ccccc4[nH]3)cc2)n1	u	u	2.7µM	u	8.9µM	n
O=c1c2c(nc3cc(-c4ccc(Cl)cc4)[nH]n13)CCS2	u	u	2.1µM	3.5µM	13µM	n
COc1cccc(NC(=O)Nc2nc(SC)ns2)c1	1.4µM	u	6.7µM	2.8µM	x	x
SMILES	Rab9 promoter act	ELG1 genotoxic	FLuc counter	NPC1 prom act	SMN2 splice up	KinaseGlo FLuc
CSCc1ccc(C(=O)NCC(c2cccs2)N2CCOCC2)cc1 (centres undefined)	n	n	n	n	x	x
CS(=O)(=O)c1ccc(-c2nnc(NC(=O)c3ccco3)o2)cc1	n	n	12µM	n	x	x
CCCn1c(SCc2nc3ccccc3s2)n[nH]c1=O	3.5µM	18µM	5.4µM	n	u	n
CC1CCc2sc(C(=O)NCc3ccc(F)cc3)cc2C1 (centres undefined)	n	n	u	n	n	n
COc1ccc(OC)c(NC(=O)CN2CCCN(Cc3ccccc3Cl)S2(=O)=O)c1	x	x	n	x	x	x
C[C@H](CO)NC(=O)[C@H]1C[C@@H]1[C@H](NP(=O)(c1ccccc1)c1ccccc1)c1ccccc1	x	x	x	x	n	n
COc1cccc2sc(Nc3nnc(-c4ccccc4Cl)o3)nc12	n	n	12µM	n	n	n
CCc1ccc2oc(-c3cc(N)cc(C)c3O)nc2c1	u	u	u	n	u	n
O=C(c1cc(COc2ccc(F)cc2F)on1)N1C[C@H]2CC[C@H]1C2	u	n	u	n	x	x
CC1(C)CC(=O)c2cc(OCC(=O)O)ccc2O1	n	n	n	n	n	n
O=C(CSc1nc2c([nH]c3ccccc32)c(=O)n1-c1ccc(Cl)cc1)NC1CCCCC1	x	x	n	x	x	x
CCOC(=O)c1c(C)[nH]c(C(=O)OCC(=O)c2ccc3c(c2)NC(=O)CO3)c1C	n	n	n	n	x	x
COc1cc(CCC(C)=O)ccc1OC(=O)c1c(F)cccc1Cl	2.5µM	u	12µM	u	x	x
CCc1ccc(-c2nc(CN3CCCC(C(=O)NCc4ccccc4Cl)C3)c(C)o2)cc1 (centres undefined)	x	x	n	x	n	x
COc1ccc(/C=N/NC2=NCCCCC2)c(OC)c1	n	n	17µM	n	u	n
COc1ccc(-c2csc(NCc3ccco3)n2)cc1	0.56µM	u	1.1µM	0.89µM	13µM	n
CCOC(=O)c1ccc(NC(=S)NC(=O)c2nn(CC)cc2Br)cc1	n	n	n	n	n	n
Cc1csc2nc(-c3cccc(NC(=O)c4cccc(F)c4)c3)cn12	x	x	9.5µM	x	x	x
CCc1ccc(C(=O)COC(=O)[C@@H](NC(N)=O)[C@@H](C)CC)cc1	u	u	1.35µM	n	n	n
Cc1ccc(SCc2nc(-c3ccc(C(=O)NCc4ccc(Cl)cc4)cc3)oc2C)cc1	x	x	n	x	x	x
O=C(Nc1ccccc1Cl)c1ccccc1	n	u	n	n	n	n
Cn1nnnc1SCC(=O)c1ccc2c(c1)OCCO2	u	n	u	n	x	n
O=C(Cn1cc(S(=O)(=O)Cc2ccc(F)cc2)c2ccccc21)NCCc1ccccc1	x	x	n	x	x	x
CCCCCCCCCCCCCCCC(=O)OC(CC(=O)O)C[N+](C)(C)C (centres undefined)	n	n	n	n	n	n
O=C(O)CCSCC(=O)c1ccc2c(c1)OCCO2	n	n	11µM	n	u	n
SMILES	Rab9 promoter act	ELG1 genotoxic	FLuc counter	NPC1 prom act	SMN2 splice up	KinaseGlo FLuc
COc1ccccc1/C=C1\SC(=S)N(CC(=O)NC2CCS(=O)(=O)C2)C1=O (centres undefined)	n	n	13.5µM	n	x	x
O=C(NCc1ccccc1)c1ccc2c(c1)C(=O)N(Cc1cccnc1)C2=O	n	n	n	n	x	x
O=C(Nc1ccc2c(c1)OCCO2)c1ccc(Cl)c(S(=O)(=O)N2CCOCC2)c1	n	n	u	n	n	n
CCCCCNC(=O)c1ccc2c(c1)ncn2-c1cccc(C)c1	x	x	n	x	x	x
COc1ccc(-c2nsc(SCC(=O)NCC3CCCO3)n2)cc1 (centres undefined)	u	n	15.1µM	n	n	n
Cc1ccc(NC(=O)c2c(NC(=O)c3ccccc3Cl)sc3c2CCC3)cc1	x	x	n	x	n	x
CCOc1ccc(C(=O)Nc2cc(-c3ccccc3)no2)cc1	x	x	1.51µM	x	u	x

Source: PubChem BioAssay (National Center for Advancing Translational Sciences (NCATS))
